Here are results for 18 compounds from ChEMBL document CHEMBL2218924, “A broad activity screen in support of a chemogenomic map for kinase signalling research and drug discovery” (Biochem J, 2013).

In assay [1] the target is T1, Protein kinase C zeta type (Homo sapiens) (UniProt Q05513).
T1 sequence (whole entry): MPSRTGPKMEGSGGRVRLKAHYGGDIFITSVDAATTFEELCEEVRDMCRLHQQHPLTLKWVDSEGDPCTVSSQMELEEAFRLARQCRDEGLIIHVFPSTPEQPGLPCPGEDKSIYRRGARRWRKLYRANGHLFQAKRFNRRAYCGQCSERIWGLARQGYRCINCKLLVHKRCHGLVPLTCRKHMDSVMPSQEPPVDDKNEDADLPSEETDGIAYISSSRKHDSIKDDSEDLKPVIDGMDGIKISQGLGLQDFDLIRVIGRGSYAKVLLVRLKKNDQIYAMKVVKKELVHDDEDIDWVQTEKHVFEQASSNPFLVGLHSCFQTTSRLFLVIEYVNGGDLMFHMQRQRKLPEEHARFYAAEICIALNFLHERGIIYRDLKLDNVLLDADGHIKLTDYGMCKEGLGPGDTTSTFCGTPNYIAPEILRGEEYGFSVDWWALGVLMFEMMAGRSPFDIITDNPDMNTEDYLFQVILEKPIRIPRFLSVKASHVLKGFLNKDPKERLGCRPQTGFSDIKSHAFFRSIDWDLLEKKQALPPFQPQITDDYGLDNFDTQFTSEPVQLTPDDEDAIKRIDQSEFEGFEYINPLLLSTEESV
The note with it: at 1 µM.

The target in assay [2] is T2, Mitogen-activated protein kinase kinase kinase 5 (Homo sapiens) (UniProt Q99683).
T2 sequence (whole entry): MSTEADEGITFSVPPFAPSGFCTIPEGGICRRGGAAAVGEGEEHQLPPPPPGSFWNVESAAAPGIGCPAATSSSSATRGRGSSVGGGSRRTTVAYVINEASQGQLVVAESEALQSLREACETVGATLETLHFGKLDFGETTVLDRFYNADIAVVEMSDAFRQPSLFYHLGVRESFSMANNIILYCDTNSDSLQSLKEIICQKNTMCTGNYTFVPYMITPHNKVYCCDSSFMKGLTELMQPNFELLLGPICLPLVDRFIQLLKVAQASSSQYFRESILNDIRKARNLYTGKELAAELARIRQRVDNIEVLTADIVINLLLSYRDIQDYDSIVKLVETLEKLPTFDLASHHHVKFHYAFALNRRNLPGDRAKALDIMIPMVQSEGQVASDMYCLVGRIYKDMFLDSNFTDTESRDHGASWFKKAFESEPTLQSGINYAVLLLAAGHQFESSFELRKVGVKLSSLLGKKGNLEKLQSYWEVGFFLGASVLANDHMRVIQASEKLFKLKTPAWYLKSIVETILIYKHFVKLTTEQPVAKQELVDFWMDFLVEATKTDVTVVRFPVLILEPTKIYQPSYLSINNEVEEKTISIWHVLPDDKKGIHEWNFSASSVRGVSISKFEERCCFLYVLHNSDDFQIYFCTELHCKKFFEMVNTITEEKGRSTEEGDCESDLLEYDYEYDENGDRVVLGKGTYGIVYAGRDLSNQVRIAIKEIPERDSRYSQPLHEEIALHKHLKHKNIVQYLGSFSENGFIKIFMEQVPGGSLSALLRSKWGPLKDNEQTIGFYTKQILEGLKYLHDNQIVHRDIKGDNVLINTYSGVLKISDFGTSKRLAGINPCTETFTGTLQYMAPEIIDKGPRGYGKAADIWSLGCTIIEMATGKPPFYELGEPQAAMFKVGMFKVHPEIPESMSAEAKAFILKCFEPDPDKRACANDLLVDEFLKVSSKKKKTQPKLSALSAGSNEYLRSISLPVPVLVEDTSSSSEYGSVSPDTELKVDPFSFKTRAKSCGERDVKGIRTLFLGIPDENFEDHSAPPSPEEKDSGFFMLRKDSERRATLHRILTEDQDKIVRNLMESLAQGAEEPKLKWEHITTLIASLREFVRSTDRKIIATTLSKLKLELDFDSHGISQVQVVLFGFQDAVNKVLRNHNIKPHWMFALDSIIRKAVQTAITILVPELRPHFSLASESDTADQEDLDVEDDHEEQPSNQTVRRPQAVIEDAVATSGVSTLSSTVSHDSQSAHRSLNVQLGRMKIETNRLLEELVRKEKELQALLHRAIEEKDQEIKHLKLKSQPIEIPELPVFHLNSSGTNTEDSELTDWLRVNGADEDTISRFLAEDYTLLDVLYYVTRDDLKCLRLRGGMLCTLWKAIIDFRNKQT
The note with it: at 10 µM.

Assay [3] deals with Tyrosine-protein kinase ABL2 (Homo sapiens) (UniProt P42684). The note with it: at 1 µM.
Assay [4] shares this target. The note with it: at 10 µM.
Assay [5] concerns the target T3, Aurora kinase A (Homo sapiens) (UniProt O14965).
T3 sequence (whole entry): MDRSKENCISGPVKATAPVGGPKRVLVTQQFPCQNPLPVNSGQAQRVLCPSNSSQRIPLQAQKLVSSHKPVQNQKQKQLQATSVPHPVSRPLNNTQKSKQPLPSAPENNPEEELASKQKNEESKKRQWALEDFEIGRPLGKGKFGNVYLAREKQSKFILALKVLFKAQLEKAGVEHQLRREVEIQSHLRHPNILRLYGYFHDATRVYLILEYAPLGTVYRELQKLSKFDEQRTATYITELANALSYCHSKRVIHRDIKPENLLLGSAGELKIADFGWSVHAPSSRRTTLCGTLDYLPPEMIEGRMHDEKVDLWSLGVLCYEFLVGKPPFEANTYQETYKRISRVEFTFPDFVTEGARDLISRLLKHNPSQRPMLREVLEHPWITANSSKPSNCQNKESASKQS
The note with it: at 1 µM.

In assay [6] the target is T3, Aurora kinase A (Homo sapiens). The note with it: at 10 µM.
For assay [7], the target named is Aurora kinase B (Homo sapiens) (UniProt Q96GD4). The note with it: at 1 µM.
For assay [8] the target is unchanged. The note with it: at 10 µM.
Assay [9] deals with Tyrosine-protein kinase ABL1 (Homo sapiens) (UniProt P00519). The note with it: at 1 µM.
Assay [10] shares this target. The note with it: at 10 µM.

Sequence of Tyrosine-protein kinase ABL2 (Homo sapiens) (P42684 whole entry): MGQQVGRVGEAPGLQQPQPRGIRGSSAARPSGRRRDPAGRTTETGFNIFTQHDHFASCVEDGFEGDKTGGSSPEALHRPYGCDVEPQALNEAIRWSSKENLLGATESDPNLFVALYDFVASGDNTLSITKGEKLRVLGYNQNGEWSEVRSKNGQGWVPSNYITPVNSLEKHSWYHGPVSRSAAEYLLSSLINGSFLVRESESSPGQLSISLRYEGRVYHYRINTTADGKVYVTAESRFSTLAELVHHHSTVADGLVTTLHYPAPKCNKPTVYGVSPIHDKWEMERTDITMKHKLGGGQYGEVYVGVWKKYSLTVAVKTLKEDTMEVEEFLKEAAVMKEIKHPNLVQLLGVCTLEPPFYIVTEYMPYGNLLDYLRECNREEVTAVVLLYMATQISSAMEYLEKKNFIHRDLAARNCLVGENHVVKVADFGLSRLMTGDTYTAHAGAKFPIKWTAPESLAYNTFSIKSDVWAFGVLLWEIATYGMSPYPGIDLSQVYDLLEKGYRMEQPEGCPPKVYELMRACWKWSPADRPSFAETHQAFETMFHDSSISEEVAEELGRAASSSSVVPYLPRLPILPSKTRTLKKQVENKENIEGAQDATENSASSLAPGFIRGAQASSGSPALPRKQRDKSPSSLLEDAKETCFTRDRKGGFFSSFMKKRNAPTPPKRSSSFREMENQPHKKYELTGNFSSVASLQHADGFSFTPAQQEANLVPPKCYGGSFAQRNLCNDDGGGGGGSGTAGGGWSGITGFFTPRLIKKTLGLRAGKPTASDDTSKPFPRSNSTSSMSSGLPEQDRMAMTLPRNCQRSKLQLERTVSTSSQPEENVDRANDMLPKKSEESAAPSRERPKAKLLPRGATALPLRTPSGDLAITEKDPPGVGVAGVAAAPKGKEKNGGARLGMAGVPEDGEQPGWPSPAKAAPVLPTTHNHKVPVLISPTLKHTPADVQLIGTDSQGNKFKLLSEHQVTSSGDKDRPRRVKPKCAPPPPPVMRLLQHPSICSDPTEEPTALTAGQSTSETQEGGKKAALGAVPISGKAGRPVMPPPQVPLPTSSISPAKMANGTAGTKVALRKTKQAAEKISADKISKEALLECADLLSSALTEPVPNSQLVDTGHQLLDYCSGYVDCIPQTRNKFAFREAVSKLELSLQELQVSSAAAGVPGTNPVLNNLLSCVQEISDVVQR
Sequence of Aurora kinase B (Homo sapiens) (Q96GD4 whole entry): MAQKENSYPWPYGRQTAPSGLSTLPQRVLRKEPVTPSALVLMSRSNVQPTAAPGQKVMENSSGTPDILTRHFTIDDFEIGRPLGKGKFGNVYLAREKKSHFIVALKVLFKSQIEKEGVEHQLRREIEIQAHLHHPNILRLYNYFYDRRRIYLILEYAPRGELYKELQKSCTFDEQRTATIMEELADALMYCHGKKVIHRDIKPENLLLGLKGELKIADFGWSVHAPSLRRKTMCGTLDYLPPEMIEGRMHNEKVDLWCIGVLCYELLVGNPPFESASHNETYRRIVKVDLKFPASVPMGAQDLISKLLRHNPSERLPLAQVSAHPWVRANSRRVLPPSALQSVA
Sequence of Tyrosine-protein kinase ABL1 (Homo sapiens) (P00519 whole entry): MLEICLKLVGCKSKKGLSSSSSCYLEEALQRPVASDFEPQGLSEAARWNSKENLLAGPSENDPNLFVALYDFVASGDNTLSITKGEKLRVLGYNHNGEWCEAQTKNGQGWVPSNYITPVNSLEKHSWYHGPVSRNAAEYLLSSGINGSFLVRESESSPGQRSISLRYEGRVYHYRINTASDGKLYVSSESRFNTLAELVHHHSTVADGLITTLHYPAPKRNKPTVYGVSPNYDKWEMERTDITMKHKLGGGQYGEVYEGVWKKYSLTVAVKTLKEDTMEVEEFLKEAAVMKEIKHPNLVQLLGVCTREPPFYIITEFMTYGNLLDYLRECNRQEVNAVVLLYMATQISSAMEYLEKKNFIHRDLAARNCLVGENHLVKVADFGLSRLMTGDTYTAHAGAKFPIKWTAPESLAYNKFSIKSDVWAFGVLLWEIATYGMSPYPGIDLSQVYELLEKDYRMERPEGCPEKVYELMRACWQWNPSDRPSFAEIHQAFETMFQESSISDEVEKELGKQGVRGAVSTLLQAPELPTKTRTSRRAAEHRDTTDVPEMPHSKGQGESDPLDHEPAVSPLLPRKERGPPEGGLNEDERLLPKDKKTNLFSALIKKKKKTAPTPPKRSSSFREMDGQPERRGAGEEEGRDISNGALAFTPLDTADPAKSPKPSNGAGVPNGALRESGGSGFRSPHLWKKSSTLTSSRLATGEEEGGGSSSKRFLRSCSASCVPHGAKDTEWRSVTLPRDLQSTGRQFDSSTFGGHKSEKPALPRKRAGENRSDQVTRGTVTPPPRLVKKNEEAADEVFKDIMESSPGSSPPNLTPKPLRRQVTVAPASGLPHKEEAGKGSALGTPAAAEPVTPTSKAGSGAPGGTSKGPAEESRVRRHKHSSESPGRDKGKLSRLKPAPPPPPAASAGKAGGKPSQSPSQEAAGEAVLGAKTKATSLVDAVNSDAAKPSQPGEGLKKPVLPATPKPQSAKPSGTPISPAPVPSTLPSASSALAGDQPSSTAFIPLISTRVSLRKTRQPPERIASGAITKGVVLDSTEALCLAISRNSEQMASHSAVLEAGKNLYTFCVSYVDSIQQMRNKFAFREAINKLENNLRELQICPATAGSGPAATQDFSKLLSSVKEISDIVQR

On to `CC(=O)c1ccc(N2CCOCC2)cc1O`, for which the residual activity is 107% (inactive) in [1]; 95% in assay [2]; 110% in assay [3]; 102% in [4]; 109% in assay [5]; 100% in assay [6]. In addition, the residual activity in [7] worked out at 100%; in [8] it was 95%.

As for `Cc1cccc(-c2[nH]c(C(C)(C)C)nc2-c2ccc3c(c2)OCO3)n1`, the residual activity worked out at 88% in assay [2]; 96% in [9]; 102% in [10]; 97% in assay [4]; 93% in [5]; 106% in assay [7]. Also, in assay [8], the residual activity came out at 95%.

For the compound `Cn1cc(/C=C2\C(=O)Nc3ccc(S(N)(=O)=O)cc32)c2ccccc21`, the residual activity in [1] was 101% (inactive); in assay [2] it was 7%; in assay [9], 57%; in [10], 22%; in assay [3], 57%; in assay [4], 31%. In addition, the residual activity was -4% in assay [5], 4% in assay [6], 3% in [7] and 0% in [8].

Take `CC[n+]1c(/C=C/N(C)c2ccccc2)n(-c2ccccc2)c2ccc(-c3nc4ccccc4s3)cc21`: the residual activity in [1] was 107% (inactive); in assay [2], 102%; in [9], 115%; in assay [10], 146%; in assay [3], 112%; in assay [4] it was 85%. Also, the residual activity stood at 117% in assay [5], 139% in [6], 139% in assay [7] and 91% in assay [8].

As for `Cc1cc(Nc2nc(-c3ccccc3)nc3ccccc23)n[nH]1`, the residual activity in [1] was 110% (inactive); in [2], 100%; in assay [9], 54%; in assay [3], 33%; in assay [4] it was 3%; in assay [5], 1%. For the same compound, the residual activity in assay [6] was 0%; in [7], -2%; in [8] it was 0%.

Turning to `COc1ccc(S(=O)(=O)N(CCO)c2ccccc2CN(C)C/C=C/c2ccc(Cl)cc2)cc1`, the residual activity in assay [1] was 111% (inactive); in [2] it was 90%; in [9], 92%; in assay [10] it was 118%; in assay [3], 116%; in [4] it was 87%. In addition, the residual activity was found to be 122% in [5], 127% in assay [6], 90% in [7] and 95% in assay [8].

For `CNc1cc2c(Nc3cccc(Br)c3)ncnc2cn1`, the residual activity in assay [1] was 99% (inactive); in [2], 112%; in [9], 85%; in assay [10], 87%; in assay [3], 93%; in assay [4] it was 79%. For the same compound, the residual activity in [5] stood at 60%; in [6], 71%; in assay [7], 43%; in [8], 10%.

Consider `CC#CC(=O)Nc1cc2c(Nc3ccc(F)c(Cl)c3)ncnc2cn1`, for which the residual activity in assay [1] is 97% (inactive); in assay [2] it was 94%; in assay [9], 92%; in [10], 91%; in assay [3], 118%; in [4], 74%. Further, the residual activity in [5] amounted to 106%; in assay [6], 108%; in assay [7] it was 114%; in assay [8], 85%.

With `Cc1cncc2cccc(S(=O)(=O)N3CCCN(C(=O)CN)C[C@H]3C)c12`, the residual activity in assay [1] was 88% (inactive); in assay [2], 87%; in [9], 88%; in assay [4] it was 92%; in [5], 64%; in assay [6], 36%. The residual activity in assay [7] turned out to be 6%; in assay [8] it was 3%.

On to `COc1cc2ncnc(Nc3ccc(NC(=O)c4ccccc4)cc3)c2cc1OC`, for which the residual activity in [1] was 110% (inactive); in assay [2] it was 100%; in assay [9] it was 101%; in assay [10], 81%; in [4], 93%; in assay [5] it was 18%. The values for the residual activity in assay [6], in assay [7] and in [8] were 12%, 2% and 0%, respectively.

Take `CN(C)c1ccc(/C=C2\C(=O)Nc3ccccc32)cc1`: the residual activity in assay [1] was 118% (inactive); in assay [2], 99%; in [9], 100%; in assay [10], 87%; in assay [3] it was 103%; in [4] it was 89%. Moreover, the residual activity in assay [5] stood at 56%; in [6] it was 26%; in [7] it was 13%; in assay [8], 4%.

As to `O=c1cc(-c2cccc3c2Sc2ccccc2S3)oc(N2CCOCC2)c1`, the residual activity in [1] was 107% (inactive); in [2], 98%; in [9], 99%; in [10], 89%; in assay [3] it was 97%; in [4], 90%. For the same compound, the residual activity in [5] amounted to 101%; in assay [6], 120%; in assay [7], 105%; in assay [8], 92%.

As to `Oc1n[nH]c2nnc(-c3c(-c4ccccc4)nn4ccccc34)cc12`, the residual activity in [1] is 107% (inactive); in [2] it was 105%; in assay [9], 81%; in assay [3], 95%; in assay [4], 64%; in [5], 104%. In addition, the residual activity in assay [6] amounted to 93%; in [7], 5%; in assay [8], 2%.

`N#C/C(=C(\N)Sc1ccc(N)cc1)c1ccccc1C(F)(F)F`: the residual activity in assay [1] is 105% (inactive); in [2], 103%; in [9], 94%; in assay [10], 87%; in assay [3] it was 88%; in assay [4], 82%. Besides, the residual activity stood at 75% in assay [5], 70% in assay [6], 26% in assay [7] and 15% in [8].

As for `COc1cc2ncnc(N3CCN(C(=O)Nc4ccc(Oc5ccccc5)cc4)CC3)c2cc1OC`, the residual activity in assay [1] was 113% (inactive); in [2] it was 67%; in [3], 110%; in assay [4], 118%; in [5], 51%; in assay [6] it was 48%. Moreover, the residual activity came out at 15% in [7] and 7% in [8].

Consider `CCOc1cc2ncnc(Nc3cccc(Br)c3)c2cc1OCC`, for which the residual activity in [1] was 104% (inactive); in assay [2], 115%; in assay [9] it was 48%; in assay [10], 5%; in [3] it was 36%; in assay [4] it was 4%. Also, the residual activity in assay [5] amounted to 55%; in [6], 46%; in [7], 56%; in assay [8] it was 7%.

With `COc1cc2ncc(-c3ccccc3)nc2cc1OC`, the residual activity in assay [2] worked out at 77%; in [9] it was 96%; in assay [10] it was 83%; in assay [3], 99%; in assay [4] it was 84%; in assay [5] it was 83%. Besides, the residual activity in assay [6] was 98%; in assay [7], 83%; in assay [8], 50%.

As to `Nc1cccc(-c2cc3c(Oc4cccc(O)c4)ncnc3[nH]2)c1`, the residual activity in [2] was 95%; in assay [9] it was -6%; in assay [10] it was -5%; in assay [3], -3%; in assay [4], -2%; in assay [5] it was 28%. The residual activity turned out to be 1% in [6], 9% in assay [7] and 0% in [8].
